The list is not random: actives were taken first. Their share in the collection is about 19%.
HT1080 IDH1KD tx: toxicity to HT-1080 IDH1 knockdown cells (counter line) | HT-1080 IDH1 knockdown viability, ATP luminescence, 48 h | Potency, µM (highest dose often 46.1 µM), without a hit: at the top dose activity, negative = toxicity, usual class: cytotoxic | 360,000 tested, 2% active | AID 686971;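 further: potency means the concentration at half of the fitted maximal effect; 0% = DMSO wells and -100% = cell-free medium wells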
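Cytotoxicity counter-line: IDH1KD HT-1080, 48 h, CellTiter-Glo. Curves classed by r2, magnitude and activity.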
DT40 TDP1 no CPT: qHTS for Inhibitors of human tyrosyl-DNA phosphodiesterase 1 (TDP1): qHTS in cells in absence of CPT; DT40 Tdp1-/- hTDP1 cells, no CPT, ATP luminescence, 48 h; Potency, µM (highest dose often 46.2 µM), inactives show at the highest dose activity change, negative = growth inhibition, actives largely listed as inhibitors; 420,000 tested, 15% active; AID 686978, 2013; further: potency means the concentration at half of the fitted maximal effect; nearly all actives have a fitted effect of over 55% in size
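No-CPT arm: Tdp1-/-;hTDP1 DT40 cells (400/well) plus compounds, incubated ≥48 hr at 37 °C. Readout CellTiter-Glo luminescence.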
HT1080NT lethal: kills 2HG-producing HT-1080-NT fibrosarcoma cells; AID 686970; Potency, µM (series often up to 46.1 µM), without a hit: at the top dose activity, negative = less viability, most hits filed as cytotoxic; 360,000 tested, 1.6% active; HT-1080-NT fibrosarcoma viability, CellTiter-Glo ATP luminescence, 48 h;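 further: NT is the 2HG producing partner of a matched IDH1 knockdown line; potency means the concentration at half of the fitted maximal effect; 0% = DMSO-treated cells and -100% = media-only wells without cells; nearly all actives have a fitted effect of over 55% in size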
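750 cells/well, RPMI + 5% FBS; 2 h settle, compound pin-transfer, 48 h at 37 degrees C. CellTiter-Glo 10 min RT, luminescence. Normalized to DMSO and media-only wells.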
DT40 TDP1 CPT: DT40-hTDP1 cell growth loss with CPT | chicken DT40 Tdp1-/-;hTDP1 cells + 20 nM CPT, ATP luminescence, 48 h | Potency, µM (highest dose often 46.2 µM), without a hit: at the top dose activity change, negative = growth inhibition, actives largely listed as inhibitors | 420,000 tested, 12% active; further: potency means the concentration at half of the fitted maximal effect; nearly all actives have a fitted effect of over 55% in size
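Chicken DT40 Tdp1-/- cells stably complemented with human TDP1 were seeded at 400 cells/well in medium containing 20 nM camptothecin, exposed to pin-transferred compounds, and grown at 37 °C for at least 48 hr. Viability was read as ATP luminescence.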
IL-1B inflam inh: blocks inflammasome-driven IL-1 beta release; activity change, % at 57.5 µM; THP-1 LPS/ATP IL-1B secretion, AlphaLISA, 16 h; hits give low values; 360,000 tested, 4.7% active; in the data active means activity change below about -50%; inconclusive means mostly about -30% to -49%
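Secreted IL-1B measured by AlphaLISA bead assay after 16 h compound exposure of THP-1 cells; compounds (final up to 57.5 uM) added 1 h before LPS (250 ng/mL) and ATP (1.25 mM) stimulation; lower signal means less secretion.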
The depositor's hits bear a star; ? = inconclusive; · = no result shown. Unless noted, the call rests on the fitted dose curve; in most records, active means well fitted curve in the direction sought with a large enough effect; inconclusive means small, poorly fitted or top-dose-only effect, or another doubt; inactive means no such curve, though single readings can be large; an effect the other way counts as inactive or inconclusive. Unless noted, on the % scale 0 is the no-effect control and ±100 the full control effect.

SMILES | HT1080 IDH1KD tx | DT40 TDP1 no CPT | HT1080NT lethal | DT40 TDP1 CPT | IL-1B inflam inh
CCN(CC)CCNC(=O)c1ccc(NC(=O)c2ccc(S(=O)(=O)N3CCCCCC3)cc2)cc1 | -3.4% | ? | -6.9% | ? | -7.8
CC(=O)Oc1ccc2c(C)c(CC(=O)N3CCN(C(=O)C4COc5ccccc5O4)CC3)c(=O)oc2c1C (centres undefined) | -22.6% | -28.9% | -3.1% | ? | -24.8
CN1CC2=Cc3ccccc3OC23Oc2ccccc2C=C3C1 | ? | ? | 16.4µM* | ? | -116.7*
O=C(N/N=C/c1c(F)cccc1Cl)C(=O)N1CCCCCC1 | -4.2% | 5.4% | -1.8% | -10.8% | 5.3
COc1ccc(C(C)=O)cc1COc1cccc2cccnc12 | -0.6% | ? | 2.9% | -3.8% | 53.8
CC(=O)c1cccc(NC(=O)Cn2cnc(S(=O)(=O)N3CCCC3)c2)c1 | 11.1% | 24.8% | 15.8% | -1.4% | 39.5
CCOC(=O)c1ccc(NC(=S)Nc2ccc(Cl)cn2)cc1 | -8.2% | -25.8% | -3.3% | ? | 0.0
O=C(CCl)N(Cc1cc(=O)[nH]c2ccccc12)c1ccccc1 | ? | 2.31µM* | -13.6% | 4.11µM* | -77.6*
COC(=O)c1ccc(CNC(=O)c2ccc(OCC(=O)N3CCOCC3)c(OC)c2)cc1 | -4.9% | -21.0% | -5.1% | 4.0% | -15.8
O=C(CN1CCN(Cc2ccc(Cl)cc2)C1=O)NCCN1CCCC1 | 2.8% | -15.5% | 0.1% | 15.1% | -12.4
CCOc1ccc2c(c1)-c1c(ssc1=S)C(C)(C)N2C(=O)CSC1=NCCS1 | -11.3% | 11.6µM* | -2.3% | ? | -53.9*
CCOC(=O)c1c(NC(=O)COC(=O)CCCOc2ccc(OC)cc2)sc(C(=O)N(C)C)c1C | -4.7% | ? | -2.3% | -0.7% | -1.6
O=[N+]([O-])c1cccc(COc2ccc(CN3CCCC3)cc2)c1 | -1.4% | ? | -4.0% | ? | -17.9
O=c1cnc2cnc(Oc3cccc(Cl)c3)nc2n1C[C@H]1CCCO1 | · | -16.6% | · | ? | ·
CC(=O)NCCCc1c[nH]c2ccc(Cl)cc12 | 0.7% | -2.4% | 7.7% | -0.7% | -13.5
CC(=O)c1cccc(NC(=O)Cn2c(C)c3cnn(-c4ccccc4)c(=O)c3c2C)c1 | · | -19.3% | · | 20.6µM* | ·
CCN(C(=O)CSc1nccn1C)c1cccc2ccccc12 | -2.0% | 10.3µM* | 0.3% | 20.6µM* | 58.5
COc1ccc(-c2csc(-c3nc(-c4ccc(Br)s4)cs3)n2)cc1F | · | -9.3% | · | 1.8% | ·
Cc1ccc(C(CC(=O)Nc2cc(C)cc(C)c2)N2Cc3ccccc3C2=O)cc1 (centres undefined) | · | 23.1µM* | · | 14.6µM* | ·
CCn1c(-c2ccccc2Cl)nn(CC(=O)Nc2ccc(OC)cc2)c1=S | -6.4% | ? | -0.7% | -26.2% | -4.6
Cc1cccn2c(NC(=O)c3cccs3)c(-c3ccccc3)nc12 | 1.3% | -20.2% | 4.5% | 3.7% | -6.1
O=C(Nc1cccc(-c2csc(Nc3ccc(Cl)cc3)n2)c1)c1cccc(C(F)(F)F)c1 | ? | 20.6µM* | ? | ? | ?
CC(C)c1ccc(CNC(=O)C2CCCN2S(=O)(=O)c2ccccc2)cc1 (centres undefined) | -2.2% | 11.6µM* | -9.1% | ? | 0.7
COc1cc(/C=C(/C#N)c2nc(-c3cc4ccccc4oc3=O)cs2)ccc1O | · | 2.91µM* | · | -1.6% | ·
CN(C)CCCN(Cc1cc2cc3c(cc2[nH]c1=O)OCO3)C(=S)Nc1cccc(Cl)c1 | -21.8% | 29.1µM* | 14.6µM* | ? | -101.5*
COc1ccccc1N1CCN(C(=O)c2cccc(S(=O)(=O)NCc3cccnc3)c2)CC1 | -3.7% | ? | -0.2% | 16.4µM* | 14.4
Cc1cccc(OCC(=O)Nc2ccc(Cl)c(-c3nc4ncccc4o3)c2)c1C | · | 16.4µM* | · | 18.4µM* | ·

Assay outcomes (PubChem)
